# Among all 310,000 compounds or so, about 17,000 (5.5%) were called active. Inconclusive results (about 11%) are left out. The call rests on the fitted dose curve; in most records, active means well fitted inhibition curve with a large enough effect; inconclusive means small, poorly fitted or top-dose-only effect, or effect the other way; inactive means no such curve, though single readings can be large or run the other way. The entries come from a sample that favours actives as a whole.
# Target: Nuclear receptor ROR-gamma (Mus musculus) (UniProt P51450)
# Sequence (P51450 whole entry, looked up): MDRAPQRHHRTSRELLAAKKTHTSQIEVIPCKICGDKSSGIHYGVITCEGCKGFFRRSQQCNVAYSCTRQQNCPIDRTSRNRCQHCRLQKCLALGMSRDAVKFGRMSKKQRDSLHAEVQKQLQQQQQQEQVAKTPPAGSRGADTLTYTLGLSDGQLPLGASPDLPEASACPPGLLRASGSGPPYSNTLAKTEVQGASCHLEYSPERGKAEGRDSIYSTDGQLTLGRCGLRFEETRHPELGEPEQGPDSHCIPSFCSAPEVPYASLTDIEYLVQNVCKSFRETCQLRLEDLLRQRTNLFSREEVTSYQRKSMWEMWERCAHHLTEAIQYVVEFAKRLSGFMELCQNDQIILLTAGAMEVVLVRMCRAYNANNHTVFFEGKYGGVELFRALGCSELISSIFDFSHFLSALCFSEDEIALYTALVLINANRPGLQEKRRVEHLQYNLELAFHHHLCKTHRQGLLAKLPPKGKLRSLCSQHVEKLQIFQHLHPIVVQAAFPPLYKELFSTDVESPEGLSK
# Experiment: qHTS for inhibitors of ROR gamma transcriptional activity; further: nearly all actives have a fitted effect of over 60% in size
# Conditions: Drosophila S2 Gal4-RORgamma UAS-luciferase reporter, 20 h; series mostly up to 53.6 µM; activity change, negative = inhibition: at the top concentration
# Method in brief: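 Compounds are pin-transferred onto Drosophila Schneider cells expressing a copper-inducible Gal4–ROR gamma transactivation domain fusion. After 1 hr, copper sulfate is added to 700 uM final; luciferase is read 20 hr later.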
# On the % scale 0 is the no-effect control and ±100 the full control effect; potency means the concentration at half of the fitted maximal effect.
Compound,"activity change, negative = inhibition",Potency
CN(C(=O)C1CCN(c2ncnc3c2nc2n3CCCCC2)CC1)C1CCCCC1,27.8% (inactive),–
COCCCNC(=O)C1CC(=O)N(CCc2ccc(F)cc2)C1 (configuration not stated),-0.388% (inactive),–
COCCCn1c(SCC(=O)NC2CCCC2)nnc1-c1ccccc1,-12.2% (inactive),–
Cc1cccc(N=C2NN=C(c3c[nH]c4ccccc34)CS2)c1,–,4.47 µM (active)
O=C(COC(=O)Cc1ccc(F)cc1)Nc1cc(S(=O)(=O)N2CCOCC2)ccc1N1CCCC1,33.6% (inactive),–
Cc1c(C)c2ccc(OCC(=O)N3CCN(c4cccc(Cl)c4)CC3)cc2oc1=O,0.847% (inactive),–
COc1ccc(NC(=S)NCCNC(C)=O)cc1,13.1% (inactive),–
COCCn1cnc2c1c(=O)n(CC(=O)NN)c(=O)n2Cc1ccccc1,-27.2% (inactive),–
CCCCCc1ccc(-c2ccc(OCC)cc2)nc1,-33.7% (inactive),–
Fc1cc(F)c2nc(N3CCOCC3)sc2c1,30.4% (inactive),–
COc1ccc(CNC(=O)C(NS(=O)(=O)c2cccc3nsnc23)C(C)C)cc1 (configuration not stated),5.6% (inactive),–
O=C(c1cccc([N+](=O)[O-])c1)N1CCN(Cc2ccccc2)CC1,5.99% (inactive),–
O=C(Nc1ccc(N2CCCC2=O)cc1)c1cncc(Br)c1,-16.2% (inactive),–
Cc1ccnc2nc(C(=O)OCC(=O)N(CC(C)C)CC(C)C)nn12,25.7% (inactive),–
Nc1nonc1-n1nnc(C(=O)N/N=C/C2CCCCC2)c1-c1ccccc1,-30.9% (inactive),–
Cc1ccc(N(NC(=O)C(C)(C)O)C(=O)c2ccccc2)cc1C,-4.04% (inactive),–
CC(=O)Nc1ccc(NC(=O)C2CCCN(S(=O)(=O)c3ccc(Cl)cc3)C2)cc1 (configuration not stated),-12.4% (inactive),–
CSc1nc2ccccc2c(=O)n1Cc1ccc(F)cc1,37.8% (inactive),–
N#Cc1c(Cl)nc(-c2cccnc2)nc1-c1ccccc1,0.184% (inactive),–
Cc1cc(C)c2nc(N(CCN(C)C)C(=O)/C=C/c3cccs3)sc2c1,-0.19% (inactive),–
O=C(N/N=C/c1cccc2cccnc12)[C@H]1C[C@@H]1c1ccccc1,–,3.55 µM (active)
COCCNc1ncnc2c1nc1n2CCCC1,-6.66% (inactive),–
CC(=O)N1c2ccc(S(=O)(=O)NCCC(=O)N(C)C3CCCCC3)cc2CC1C (configuration not stated),7.64% (inactive),–

Compound,"activity change, negative = inhibition",Potency
COC(=O)C1=CN(c2ccc(F)c(F)c2)C=C(C(=O)OC)C1c1ccc([N+](=O)[O-])cc1,-7.43% (inactive),–
CCOc1ccc(CN2CCN(CCCc3ccccc3)C(CCO)C2)cc1 (configuration not stated),2.1% (inactive),–
O=c1[nH][nH]c(=O)c2cc(N3CCCC3)ccc12,0.847% (inactive),–
Cc1cccc(CN2CCC(n3nccc3NC(=O)c3ccccc3C)CC2)n1,-24.1% (inactive),–
CCOC(=O)N1CC=C2C(C#N)=C(N)C(C#N)(C#N)[C@H](c3cccs3)[C@H]2C1,-18.5% (inactive),–
COC(=O)c1ccc(NC(=O)c2cc3c(CO)cnc(C)c3oc2=Nc2cccc(C(N)=O)c2)cc1,24.6% (inactive),–
CN1CCN(C(=O)c2cnn(-c3ccccc3)c2NC(=O)c2ccc([N+](=O)[O-])cc2)CC1,-8.25% (inactive),–
CC1C(=O)Nc2ccccc2N1C(=O)c1c(F)cccc1F (configuration not stated),44.9% (inactive),–
CN(C)c1ccc(/C=N/Nc2cc(N3CCOCC3)nc(N3CCOCC3)n2)cc1,25.9% (inactive),–
COc1cc2c(cc1OC)CN(CC(=O)Nc1ccc(F)cc1)CC2,-11.1% (inactive),–
CC1CCC2CCCCC2N1C(=O)c1cc([N+](=O)[O-])cc([N+](=O)[O-])c1 (configuration not stated),-28% (inactive),–
CC1CN(C(=O)CCC(=O)NCc2cccnc2)c2ccccc2O1 (configuration not stated),-22.8% (inactive),–
CN1CCN(C(=O)CCc2nc(-c3ccc(Cl)cc3)no2)CC1,22.4% (inactive),–
COCCN(C(=S)Nc1ccccc1OC)C1CCN(C(C)C)CC1,-1.16% (inactive),–
CCc1nc(N2CCN(C(C)=O)CC2)c2c3c(sc2n1)CCCC3,27.6% (inactive),–
COc1cc2ccccc2cc1C(=O)Nc1ccccc1C,-19.4% (inactive),–
CCOCCOC(=O)C1=C(C)NC(=O)NC1c1ccc2c(c1)OCO2 (configuration not stated),0.346% (inactive),–
COC(=O)c1ccc(CSc2ccc3nnc(-c4ccccc4)n3n2)o1,–,10 µM (active)
Cc1ccnc(Nc2nc3ccccc3s2)n1,-0.115% (inactive),–
Cn1nnnc1SCC(=O)NNC(=O)c1ccc(Br)cc1,-10.6% (inactive),–
C=CCn1c2ccccc2c2nnc(SC(CC)C(=O)Nc3nc(C)c(C(=O)OCC)s3)nc21 (configuration not stated),-6.1% (inactive),–
COc1ccccc1NC(=S)N1CCN(C(c2ccccc2)c2ccccc2)CC1,–,3.55 µM (active)
CSc1cccc(NC(=S)N(C(C)C)C(C)c2ccccn2)c1 (configuration not stated),–,22.4 µM (active)

Compound,"activity change, negative = inhibition",Potency
CCOc1cc(NC(=S)NCc2ccco2)c(OCC)cc1NC(=O)c1ccco1,–,1.12 µM (active)
Cc1ccc(OCC(=O)NCCCNC(=O)c2ccco2)cc1C,10.6% (inactive),–
COc1ccc(NC(=O)COc2ccc(C(=O)c3ccc(F)cc3)cc2)cc1S(N)(=O)=O,1.06% (inactive),–
O=c1cc(N2CCCCC2)c(-c2ccccc2)nn1Cc1cccc(F)c1,-0.464% (inactive),–
c1ccc(-c2cc(N3CCCCC3)c3ccccc3n2)cc1,–,14.1 µM (active)
S=C(NCCc1ccccc1)NCc1ccccc1Cl,–,7.94 µM (active)
O=C1COc2ccc(S(=O)(=O)Nc3ccc(OC(F)(F)F)cc3)cc2N1,-17.3% (inactive),–
O=C(CCl)NNc1cccc(Cl)n1,30% (inactive),–
Clc1ccc2nc(CSc3ccccc3)cn2c1,–,14.1 µM (active)
CN1CCN(C(=O)c2ccccc2NC(=O)COc2ccccc2Cl)CC1,7.86% (inactive),–
Cc1c(C)c2ccc(OCC(=O)N3CCC(C(=O)O)CC3)c(C)c2oc1=O,-15.9% (inactive),–
CCc1ccc(C(CNc2nc(C(F)(F)F)nc3ccccc23)N(C)C)cc1 (configuration not stated),-35.8% (inactive),–
O=C(/C=C/c1cn(-c2ccccc2)nc1-c1ccc2c(c1)OCCO2)NCCCN1CCOCC1,–,17.8 µM (active)
c1ccc(CN2CCC(N=C3NN=C(c4ccc5c(c4)OCCO5)CS3)CC2)cc1,–,10 µM (active)
COc1ccc(OCC(=O)NCCS(=O)(=O)N2CCN(c3ccc(F)cc3)CC2)cc1,2.8% (inactive),–
CC(C)CC(=O)NC(=S)NCc1ccccc1,–,5.01 µM (active)
Cc1cc(Cl)c(S(=O)(=O)NCc2cccnc2)cc1OCC(N)=O,8.15% (inactive),–
CCc1ccc(OCC(=O)N(Cc2ccccc2)C2CCS(=O)(=O)C2)cc1 (configuration not stated),10.7% (inactive),–
CC1CCN(C(=S)c2ccc(-c3ccc(Cl)cc3Cl)o2)CC1,–,15.8 µM (active)
FC(F)(F)c1cccc(N/N=C/c2ccccc2)c1,31.7% (inactive),–
Cc1cccc(N(C)C(=O)c2cc(S(=O)(=O)N3CCCCC3)c[nH]2)c1,13% (inactive),–
COc1cc(/C=C/C2=CC(C)(C)NC(=S)N2)cc(OC)c1OC,–,3.55 µM (active)
COc1ccccc1NC(=O)c1ccc(N2CC3CC(C2)c2cccc(=O)n2C3)c(NC(=O)c2cccnc2)c1 (configuration not stated),-1.66% (inactive),–

Compound,"activity change, negative = inhibition",Potency
COc1ccc(NS(=O)(=O)c2ccc(NC(C)=O)cc2)cc1OC,35.4% [at 0.365 µM] (inactive),–
O=S(=O)(NCc1cccnc1)c1ccc(Br)s1,12.6% (inactive),–
O=C(c1cc2ccccc2o1)N1CCN(c2cccc(C(F)(F)F)c2)CC1,33.7% (inactive),–
COc1ccc(N(CC(=O)N2CCCCCC2)S(=O)(=O)c2ccccc2)cc1,2.49% (inactive),–
CC1CN/C(=C\C(=O)c2ccc(Br)cc2)C(=O)N1 (configuration not stated),–,12.6 µM (active)
N=C1/C(=C/c2cccn2-c2cccc([N+](=O)[O-])c2)C(=O)N=C2SC=CN12,–,5.01 µM (active)
N#Cc1cccc(CS(=O)(=O)c2nnnn2-c2cc(C(F)(F)F)cc(C(F)(F)F)c2)c1,16.1% (inactive),–
COc1ccc(-c2cc3n(n2)CCc2nc4ccccc4n2-3)cc1,23% (inactive),–
CC(=O)Nc1cccc(NC(=O)c2c(-c3ccccc3)noc2C)c1,-2.25% (inactive),–
Cc1cccc(NC(=O)COC(=O)CCc2ccccc2)c1C,-18.4% [at 1.91 µM] (inactive),–
O=C(NCCNc1ccccc1[N+](=O)[O-])c1ccccc1F,20.5% (inactive),–
COc1ccc(/C(C)=N/NC(=O)c2ccc3nc[nH]c3c2)cc1,1.35% (inactive),–
N#CC(C(=O)c1ccc(S(=O)(=O)N2CCCCCC2)cc1)c1nc2ccccc2[nH]1 (configuration not stated),–,12.6 µM (active)
C=CCNC(=O)c1ccccc1SCc1c(C)noc1C,-15.9% (inactive),–
COc1ccccc1N1CCN(S(=O)(=O)c2ccc3c(c2)NC(=O)CS3)CC1,25.3% (inactive),–
Cc1ccc(-n2nc3c(=O)n(C(C)C(=O)NCc4ccc5c(c4)OCO5)nc(C)c3c2C)cc1 (configuration not stated),26.2% (inactive),–
COc1ccc(NC(=O)CCC(=O)Nc2nnc(C3CCCCC3)s2)cc1,-27.8% (inactive),–
O=C(/C=C/c1ccc(Cl)cc1Cl)c1cccnc1,–,2.82 µM (active)
O=C(Nc1cccc(Br)c1)c1ccc2snnc2c1,39.2% (inactive),–
CC(C)[C@@H](NC(=O)OC(C)(C)C)C(=O)NCC1CCC(C(=O)N[C@@H](Cc2ccccc2)C(=O)O)CC1 (some centres not stated),10.4% (inactive),–
COc1ccc(C(=O)NC(=S)Nc2ccc(N3CCCC3)cc2)cc1OC,–,0.447 µM (active)
CCOC(=O)c1c(-c2ccc(-c3ccccc3)cc2)csc1NC(=O)CCC(=O)O,-0.541% (inactive),–
O=S(=O)(/N=C(/Nc1ccccn1)c1ccccc1)c1ccc(Cl)cc1,38.3% (inactive),–

Compound,"activity change, negative = inhibition",Potency
Cc1[nH]c(C)c(S(=O)(=O)N2CCC(C)CC2)c1C(=O)N1CCCC1,-11.5% (inactive),–
COc1ccc(NC(=S)N2CCc3cc(OC)c(OC)cc3C2)cc1,0.935% (inactive),–
Cc1ccc(Cn2c(=N)c(S(=O)(=O)c3ccc(C)cc3)cc3c(=O)n4ccccc4nc32)cc1,-23.8% (inactive),–
Cc1noc(C)c1C(=O)N1CCOCC1,2.89% (inactive),–
CCc1cccc(C)c1N1C(=O)CN(Cc2ccccc2)C1=S,-15.2% (inactive),–
CCc1ccc(C(=O)COC(=O)c2ccco2)cc1,3.72% (inactive),–
Cn1c(=O)c2c(nc(NCCNC(=O)c3ccco3)n2Cc2ccccc2F)n(C)c1=O,16.6% (inactive),–
COc1cccc(NC(=O)C(=O)c2cn(CC(=O)N3CCOCC3)c3ccccc23)c1,28.9% (inactive),–
CC(C)CC(=O)NC(=S)Nc1cc(C(=O)O)ccc1Cl,7.72% (inactive),–
O=C(NCc1ccco1)/C(=C/c1cccc([N+](=O)[O-])c1)NC(=O)c1ccco1,-3.55% (inactive),–
Cc1c(CN2CCC(CO)(CCOc3ccccc3)CC2)[nH]c2ccc(Cl)cc12,–,11.2 µM (active)
C[C@H](NC(=O)C1CC(=O)N(c2ccc3c(c2)OCO3)C1)C(=O)NCc1ccco1 (some centres not stated),-2.28% (inactive),–
Cc1cccc(S(=O)(=O)N2CN(CC3CCCO3)c3nc4ccccc4nc32)c1 (configuration not stated),0.765% (inactive),–
CC(C)CNS(=O)(=O)c1ccc(CCC(=O)NCc2ccc(Cl)cc2)cc1,26.1% (inactive),–
O=C(/C=C/c1ccccc1)Nc1nnc(SCC(=O)c2ccc3ccccc3c2)s1,-1.4% (inactive),–
CCOC(=O)CNc1nc(Cl)nc(Nc2ccccc2)n1,-7.07% (inactive),–
O=C1/C(=C\c2ccsc2)NC(=S)N1c1ccccc1,–,7.08 µM (active)
O=C(O)c1ccc(OCC2CCCO2)cc1 (configuration not stated),-11.8% (inactive),–
COc1ccc2c(c1)N(C)/C(=C1/SC(=S)N(NC(C)=O)C1=O)S2,4.75% (inactive),–
COC(=O)c1ccc(CN2CCC(CO)(Cc3ccc(OC)cc3)CC2)cc1,4.46% (inactive),–

# Reference: PubChem BioAssay AID2551 (National Center for Advancing Translational Sciences (NCATS), 2010)
